# Experimental data taken from PubChem BioAssay (NCATS).
# Inconclusive results are not listed. Activity calls are given as the source filed them. Unless noted, calls come from the whole dose curve; as a rule, active = well fitted curve in the direction sought with a large enough effect; inconclusive = small, poorly fitted or top-dose-only effect, or another doubt; inactive = no such curve, though single readings can be large; an effect the other way counts as inactive or inconclusive.
# Key:
# [1] = P-glycoprotein substrates identified in KB-8-5-11 adenocarcinoma cell line, qHTS therapeutic library screen (AID 1346987); note: potency is the fitted concentration of half-maximal effect; nearly all actives have a fitted effect of over 65% in size
# In short: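 KB-8-5-11: colchicine-selected sub-line of KB-3-1 over-expressing P-gp; assay medium lacked colchicine. 72 h drug exposure at 37 degree C, CellTiter-Glo.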
# [2] = qHTS to identify inhibitors of the type 1 interferon - major histocompatibility complex class I in skeletal muscle: primary screen against the NCATS Mechanism Interrogation Plate v5.0 (MIPE) Libary (AID 1347411); note: potency is the fitted concentration of half-maximal effect; nearly all actives have a fitted effect of over 65% in size
# In short: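 Immortalized human C25cl48 myoblasts with HiBit knocked into endogenous HLA-B*08:01 were stimulated with 4.0 ng/ml IFN-beta and exposed to compounds (11-point 1:3 titration, top 46 uM final) for 24 hrs at 37 C; HiBiT lytic luminescence measured.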
# [3] = qHTS drug screen for cell cycle checkpoint inhibitors in PARPi-resistant BRCA-mutant ovarian cancer cell lines. (AID 1963452; calls by dose curve); details: PEO1/OlaR viability, CellTiter-Glo luminescence, 96 h, stronger effect = lower value
# In short: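 PEO1, PEO4 and PEO1/OlaR ovarian cancer cells, 600 per well, exposed 96 h at 37C to a dilution series. Viability read by CellTiter-Glo luminescence, normalized to DMSO and empty wells; activity summarized as Z-AUC.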
# HaCat = assay: Cytotoxic Profiling of Annotated Libraries Using Quantitative High-Throughput Screening (AID 1296008); details: Five cell lines viability, CellTiter-Glo ATP luminescence, 48-72 h; max response: stronger effect = lower value; note: nearly all actives have a fitted effect of over 60% in size; note: potency is the fitted concentration of half-maximal effect; for max response: % is set by controls: 0 for no effect and ±100 for the full control effect
# In short: (§1)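 Cytotoxicity was measured as CellTiter-Glo ATP luminescence, read after 10 min at room temperature. Compound treatment of the cells lasted 48 or 72 hr at 37 degrees Celsius in a qHTS format.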
# SKOV3 = assay: Primary qHTS to identify gynecologic anti-cancer compounds using libraries of approved drugs and bioactive compounds (AID 1345084); details: Gynecologic cancer cell panel viability, ATPlite luminescence, 48 h; series mostly up to 57.5 µM; note: nearly all actives have a fitted effect of over 55% in size; note: potency is the fitted concentration of half-maximal effect
# In short: (§2)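 Five-concentration response, 48 h; readout is ATP-driven luciferase luminescence.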
# [4] = system: Zika virus NS2B-NS3 protease (unlinked complex); assay: Primary screen GU Rhodamine qHTS for Zika virus inhibitors: Unlinked NS2B-NS3 protease assay (AID 1347159); note: % is set by controls: 0 for no effect and ±100 for the full control effect; nearly all actives have a fitted effect of over 60% in size
# In short: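 Compounds, tested up to 114 microM, were incubated for 15 minutes with 25 nM unlinked NS2B-NS3 protease at pH 8.0. Cleavage of 1.5 microM Rhodamine110 substrate was then followed by fluorescence for 15 minutes.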
# PA-1 = assay: Primary qHTS to identify gynecologic anti-cancer compounds using libraries of approved drugs and bioactive compounds (AID 1345084); details: Gynecologic cancer cell panel viability, ATPlite luminescence, 48 h; series mostly up to 57.5 µM; note: nearly all actives have a fitted effect of over 55% in size; note: potency is the fitted concentration of half-maximal effect
# In short: as §2
# NIH3T3 = assay: Cytotoxic Profiling of Annotated Libraries Using Quantitative High-Throughput Screening (AID 1296008); details: Five cell lines viability, CellTiter-Glo ATP luminescence, 48-72 h; max response: stronger effect = lower value; note: nearly all actives have a fitted effect of over 60% in size; note: potency is the fitted concentration of half-maximal effect; for max response: % is set by controls: 0 for no effect and ±100 for the full control effect
# In short: as §1
# [5] = Drug repurposing screens with cells derived from glioblastoma tumor samples (AID 1345199); details: GBM patient neurospheres viability, ATP luminescence, 48 h; note: % is set by controls: 0 for no effect and ±100 for the full control effect; nearly all actives have a fitted effect of over 40% in size
# In short: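 Four patient lines of CD133+ GBM neurospheres were screened at several concentrations; hits were retested in those lines plus three slower-growing GBM lines, using 48-hour treatment and ATP-based viability.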
# [6] = target: Cytochrome P450 2D6 (Homo sapiens) (UniProt P10635); assay: Cytochrome P450 family 2 subfamily D member 6 (CYP2D6) small molecule antagonists: luciferase biochemical (cell-free) qHTS assay (AID 1645840; active = well fitted curve in the direction sought with a large enough effect in the repeat runs; an effect the other way counts as inactive or inconclusive; note: potency is the fitted concentration of half-maximal effect; nearly all actives have a fitted effect of over 55% in size)
# In short: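 P450-Glo luminescent screen: recombinant CYP2D6 enzyme–proluciferin substrate mix preincubated with compound 10 min at room temperature, then NADPH regeneration added for 1 h at room temperature. Detection reagent added for 20 min; luciferin light read as relative luminescence units.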
# [7] = target: Catechol O-methyltransferase (Homo sapiens) (UniProt P21964); assay: Confirmatory Screen for Target Class Profiling of Small Molecule Inhibitors of Methyltransferases (AID 1745852); details: MTase-Glo luminescence, SAH detection, recombinant enzyme; measured here: COMT max response; stronger effect = lower value; for activity change, negative = inhibition: % is set by controls: 0 for no effect and ±100 for the full control effect
# [8] = target: Guanidinoacetate N-methyltransferase (Homo sapiens) (UniProt Q14353); assay: as above; details: activity change, negative = inhibition: at 57.3 µM (top of the series) unless noted
# [9] = target: Nicotinamide N-methyltransferase (Homo sapiens) (UniProt P40261); assay: as above; details: MTase-Glo luminescence, SAH detection, recombinant enzyme; measured here: NNMT max response; stronger effect = lower value
# [10] = target: Phenylethanolamine N-methyltransferase (Homo sapiens) (UniProt P11086); assay: as above; details: MTase-Glo luminescence, SAH detection, recombinant enzyme; measured here: PNMT max response; stronger effect = lower value
# [11] = qHTS assay to identify inhibitors of the type 1 interferon - major histocompatibility complex class I in skeletal muscle: Counter screen cell viability and HiBit confirmation (AID 1347412); details: iHSKM muscle cells + IFN-b, HiBiT or CellTiter-Glo, 24 h, HiBiT; note: nearly all actives have a fitted effect of over 60% in size; note: potency is the fitted concentration of half-maximal effect; for activity change, negative = inhibition: % is set by controls: 0 for no effect and ±100 for the full control effect
# In short: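 Luminescence read-out: Nano-Glo HiBiT lytic signal from C-terminally HiBiT-tagged HLA-B in CRISPR-edited human myoblasts, plus CellTiter Glo ATP as viability counter screen. IFN-beta 4.0 ng/ml; 24 hrs treatment at 37 C, 5% CO2.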
# [12] = Confirmatory screen NINDS Rhodamine qHTS for Zika virus inhibitors (AID 1347161)
# In short: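 Single-chain NS2B-NS3 protease, 25 nM, pH 8.0; compounds preincubated 15 min. Activity: Rhodamine110 release from 1.5 microM substrate over 15 min, room temperature, data fitted to 4-parameter Hill.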
# [13] = Tertiary RLuc qRT-PCR qHTS assay for Zika virus inhibitors (AID 1347169); note: potency is the fitted concentration of half-maximal effect; nearly all actives have a fitted effect of over 55% in size
# In short: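 Vero, 1,000 cells/well, o/n 37 C; cpd pinned in DMSO; ZIKV-RLuc Cambodian, MOI 1-2, 48-72 h 37 C; live-cell RLuc substrate, lum read at 1-1.5 h.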
# [14] = measured here: PEO1 parental Z-AUC
# Sequence of Catechol O-methyltransferase (Homo sapiens) (P21964 whole entry, looked up): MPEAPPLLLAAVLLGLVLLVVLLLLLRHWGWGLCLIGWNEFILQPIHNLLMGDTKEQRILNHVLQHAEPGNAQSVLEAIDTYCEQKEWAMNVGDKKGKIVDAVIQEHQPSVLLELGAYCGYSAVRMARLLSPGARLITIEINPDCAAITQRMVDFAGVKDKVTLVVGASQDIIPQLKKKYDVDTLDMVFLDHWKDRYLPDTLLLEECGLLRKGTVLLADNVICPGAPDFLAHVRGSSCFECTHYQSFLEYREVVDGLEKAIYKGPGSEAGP
# Sequence of Nicotinamide N-methyltransferase (Homo sapiens) (P40261 whole entry, looked up): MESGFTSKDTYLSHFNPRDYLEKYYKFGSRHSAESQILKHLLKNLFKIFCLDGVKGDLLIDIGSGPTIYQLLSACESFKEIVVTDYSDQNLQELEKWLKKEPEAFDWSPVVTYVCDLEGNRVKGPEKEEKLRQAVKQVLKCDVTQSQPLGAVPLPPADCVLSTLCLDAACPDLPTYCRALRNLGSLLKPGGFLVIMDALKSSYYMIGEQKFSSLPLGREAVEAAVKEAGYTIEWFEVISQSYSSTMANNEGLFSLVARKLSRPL
# Sequence of Phenylethanolamine N-methyltransferase (Homo sapiens) (P11086 whole entry, looked up): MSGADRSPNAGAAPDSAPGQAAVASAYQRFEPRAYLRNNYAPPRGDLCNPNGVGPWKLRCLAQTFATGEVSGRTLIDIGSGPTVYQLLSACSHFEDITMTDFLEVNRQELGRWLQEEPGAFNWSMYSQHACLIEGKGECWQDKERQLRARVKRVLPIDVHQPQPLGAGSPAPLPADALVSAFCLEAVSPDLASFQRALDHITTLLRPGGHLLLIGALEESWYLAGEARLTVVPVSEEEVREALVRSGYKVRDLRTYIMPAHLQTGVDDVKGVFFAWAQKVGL
# Sequence of Cytochrome P450 2D6 (Homo sapiens) (P10635 whole entry, looked up): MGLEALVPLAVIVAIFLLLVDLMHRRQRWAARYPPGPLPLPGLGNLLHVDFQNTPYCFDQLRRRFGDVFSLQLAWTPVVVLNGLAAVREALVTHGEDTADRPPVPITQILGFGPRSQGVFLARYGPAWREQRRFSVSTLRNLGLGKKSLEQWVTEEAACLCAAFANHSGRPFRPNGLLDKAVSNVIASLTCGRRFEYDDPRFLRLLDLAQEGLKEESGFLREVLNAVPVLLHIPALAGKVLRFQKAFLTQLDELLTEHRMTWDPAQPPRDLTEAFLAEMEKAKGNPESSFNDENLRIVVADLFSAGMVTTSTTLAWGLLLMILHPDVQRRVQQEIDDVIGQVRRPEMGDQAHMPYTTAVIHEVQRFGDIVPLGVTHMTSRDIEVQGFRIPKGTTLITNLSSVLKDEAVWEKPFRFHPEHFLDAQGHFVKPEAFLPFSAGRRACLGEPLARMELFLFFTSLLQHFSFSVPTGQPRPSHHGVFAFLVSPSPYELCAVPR
smiles,measurement,setting,value
COc1ccc(CNC(=O)Nc2ncc([N+](=O)[O-])s2)cc1,Potency,[1],23.1 µM (active)
same,Potency,[2],18.6 µM (active)
same,Z-AUC,[3],-1.06 (inactive)
same,Z-AUC,[3]; [14],-0.517
same,Z-AUC,[3]; measured here: PEO4 Z-AUC,-0.518
same,max response,HaCat,3.95% (inactive)
same,Potency,SKOV3,inactive
Cc1cc(CN)cc(C)c1NC(=O)c1ccc(-c2cc(Cl)ccc2Cl)o1,Potency,[1],20.6 µM (active)
same,Potency,[4],inactive
same,Potency,PA-1,inactive
same,Potency,SKOV3,inactive
C=C1[C@@H](C2=CC(=O)OC2)CC[C@@]2(O)[C@@H]1CC1[C@H]2CC[C@@H]2C[C@@H](O[C@H]3O[C@@H](C)[C@@H](O[C@@H]4O[C@H](CO[C@@H]5O[C@H](CO)[C@@H](O)[C@H](O)[C@H]5O)[C@@H](O)[C@H](O)[C@H]4O)[C@H](OC)[C@H]3O)CC[C@]12C (stereo not given in full),Potency,[4],inactive
same,outcome,NIH3T3,inactive
CCNC(=O)[C@@H]1CCCN1C(=O)[C@H](CCCN=C(N)N)NC(=O)[C@H](CC(C)C)NC(=O)[C@@H](CC(C)C)NC(=O)[C@H](Cc1ccc(O)cc1)NC(=O)[C@H](CO)NC(=O)[C@H](Cc1c[nH]c2ccccc12)NC(=O)[C@H](Cc1cnc[nH]1)NC(=O)[C@@H]1CCC(=O)N1,Potency,[4],inactive
same,Potency,PA-1,inactive
same,Potency,SKOV3,inactive
same,"activity, negative = cell killing","[5]; at 45.9 µM (top of the series), tumour line B",-5.52% (inactive)
same,"activity, negative = cell killing","[5]; at 45.9 µM (top of the series), tumour line D",4.71% (inactive)
same,"activity, negative = cell killing","[5]; at 46 µM (top of the series), tumour line A",-26.4% (inactive)
same,"activity, negative = cell killing","[5]; at 46.1 µM (top of the series), tumour line C",1.53% (inactive)
CC(=O)C1=C(O)C2c3c[nH]c4cccc(c34)CC2C(C)(C)N(C)C1=O (stereo not given),Potency,[1],9.2 µM (active)
same,Potency,[4],inactive
same,max response,HaCat,-23.8% (inactive)
same,Potency,SKOV3,inactive
C=CC(=O)N1CCN(C(=O)c2cc(-c3cc(Cl)ccc3Cl)c(Cl)cc2OC)CC1,Potency,[6],19 µM (active)
same,activity,[7],-10.7%
same,"activity change, negative = inhibition",[8],-11.4%
same,activity,[9],-31.6%
same,activity,[10],-2.64%
same,max response,NIH3T3,-20.9% (inactive)
same,Potency,PA-1,inactive
C=CC(=O)Nc1cc(Nc2nccc(-c3cn(C)c4ccccc34)n2)c(OC)cc1N(C)CCN(C)C,Potency,[1],11.6 µM (active)
same,Potency,[4],inactive
same,Potency,[2],8.29 µM (active)
same,Z-AUC,[3],-0.422 (inactive)
same,Z-AUC,[3]; [14],-0.39
same,Z-AUC,[3]; measured here: PEO4 Z-AUC,-1.1
same,Potency,HaCat,1.03 µM (active)
same,Potency,PA-1,25.1 µM (active)
same,Potency,[11],24.9 µM (active)
Cc1ccn(-c2cc(Cl)ccc2[C@@H](Oc2cc(-c3ccc(C[C@H](N)C(=O)O)cc3)nc(N)n2)C(F)(F)F)n1,Potency,[4],inactive
same,Potency,[12],24.8 µM (active)
same,Potency,[13],20.8 µM (active)
same,activity,[7],-0.316%
same,"activity change, negative = inhibition",[8],0%
same,activity,[9],-31.2%
same,activity,[10],-1.43%
same,Potency,PA-1,inactive
same,Potency,SKOV3,inactive
Cc1cc(N=Nc2ccc(S(=O)(=O)Nc3ccccn3)cc2)c(N)cc1O,Potency,NIH3T3,8.2 µM (active)
same,Potency,PA-1,8.91 µM (active)
CNCc1ccc(C)c(NC(=O)c2ccc(Nc3nc(-c4ccccc4)c4ccccc4n3)cc2)c1,Potency,[2],33 µM (active)
same,Z-AUC,[3],-0.484 (inactive)
same,Z-AUC,[3]; [14],-0.199
same,Z-AUC,[3]; measured here: PEO4 Z-AUC,-0.532
same,Potency,NIH3T3,18.4 µM (active)
same,"activity change, negative = inhibition",[11]; at 45.9 µM (top of the series),-20% (inactive)
Cc1nc(C)c2c(n1)N(Cc1ccc(-c3ccccc3-c3nn[nH]n3)cc1)C(=O)CC2,Potency,[4],inactive
same,Potency,PA-1,inactive
same,Potency,SKOV3,inactive
